This assay can be described thus: West Nile virus CPE inhibition, SAR follow-up, cell-based, synthesized analogs (AID 2238). The following applies: max CPE inhibition: measured here: maximum CPE inhibition observed, at 40 µM, stronger effect = higher value unless noted.

Activity calls are given as the source filed them. The rule behind the calls is not given here.

With `Cc1cccc2c(=O)n3c(nc12)CCC3`, the max CPE inhibition was 1.97% and the result was inactive.
The corresponding values for `CC(=O)Nc1ccc2nc3n(c(=O)c2c1)CCC3` are 2.33% and “inactive”.
In the case of `COc1cccc(-n2c(SCC(=O)Nc3ccc4c(c3)CCC4)nc3ccccc3c2=O)c1`, the max CPE inhibition is 26.8% [measured here: maximum CPE inhibition observed, at 20 µM, stronger effect = higher value] and the compound was called inactive.
The corresponding values for `O=C(Nc1nc(-c2ccc(Cl)cc2)cs1)c1ccccc1F` are 1.34% and “inactive”.
The corresponding values for `O=c1c2cccc(Cl)c2nc2n1CCC2` are 1.83% and “inactive”.
The corresponding values for `O=C(CSc1nc2ccccc2c(=O)n1-c1ccc(F)cc1)Nc1cccc2ccccc12` are 2.57% and “inactive”.

For the origin of these results see PubChem BioAssay AID2238 (Southern Research Specialized Biocontainment Screening …, 2010).
